Laboratory results as given in PubChem BioAssay (EPA / NIEHS).
“And” between values parts separate entries of the source, which are not always exact repeats. Equal entries are not always repeated. A structure can be active in one record and inactive in another. The source made the active and inactive calls. The calls were made as follows: active = hit-call score of the fitted dose curve at least 0.9, where 1 is the maximum; inactive = score below 0.9.

What was measured:
Details in all cases: primary human HUVEC with PBMC; actives raise or lower the signal
[1] = read-out: Monocyte Chemoattractant Protein-1 (MCP1), CCL2 (gene 6347); assay: BSK_LPS_MCP1: BioMAP Diversity Plus: LPS Assay for Monocyte Chemoattractant Protein-1 (MCP1) Biomarker Activity (AID 2283081);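 as to AC50: secreted MCP-1 protein quantified by ELISA in culture supernatant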
Outline: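 Human umbilical vein endothelial cells co-cultured with PBMC, LPS-stimulated; secreted MCP-1 measured by ELISA 24 h after compound addition. Bidirectional curve fitting against DMSO baseline; SRB total-protein staining in parallel cultures for cytotoxicity.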

[2] = BSK_LPS_PGE2: BioMAP Diversity Plus: LPS Assay for Prostaglandin E2 (PGE2) Biomarker Activity (AID 2283082);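 as to AC50: secreted prostaglandin E2 measured by ELISA in LPS-stimulated co-culture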
Outline: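 ELISA read-out of PGE2 from human umbilical vein endothelial cells co-cultured with peripheral blood mononuclear cells under LPS, 24 h post-dose. Gain or loss of signal scored relative to DMSO baseline.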

[3] = read-out: Macrophage colony-stimulating factor (MCSF), CSF1 (gene 1435); assay: BSK_LPS_MCSF: BioMAP Diversity Plus: LPS Assay for Macrophage colony-stimulating factor (MCSF) Biomarker Activity (AID 2283083)
Outline: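 HUVEC–PBMC co-culture, M-CSF measured by ELISA 24 h after chemical dosing. Fitted in both directions relative to DMSO as negative control; overt cytotoxicity assessed by SRB total-protein staining in parallel cultures.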

[4] = read-out: Tissue Factor, F3 (gene 2152); assay: BSK_LPS_TissueFactor: BioMAP Diversity Plus: LPS Assay for Tissue Factor Biomarker Activity (AID 2283084)
Outline: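 Human umbilical vein endothelial cells co-cultured with PBMC were dosed with compound. Cell-surface CD142 was measured by ELISA 24 h later. Activity was fitted bidirectionally against DMSO, with SRB total-protein staining in parallel cultures for cytotoxicity.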

[5] = read-out: Tumor necrosis factor (Homo sapiens) (UniProt P01375); assay: BSK_LPS_TNFa: BioMAP Diversity Plus: LPS Assay for Tumour Necrosis Factor alpha (TNFa) Biomarker Activity (AID 2283085);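 as to AC50: TNFa protein level quantified by ELISA in the co-culture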
Outline: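 HUVEC/PBMC co-culture, LPS-stimulated; 24 h post-dose; TNFa by ELISA; gain or loss of signal fitted bidirectionally vs DMSO baseline.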

[6] = read-out: Vascular cell adhesion molecule 1 (VCAM1), VCAM1 (gene 7412); assay: BSK_LPS_VCAM1: BioMAP Diversity Plus: LPS Assay for Vascular cell adhesion molecule 1 (VCAM1) Biomarker Activity (AID 2283086)
Outline: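 ELISA read-out of VCAM-1 at 24 h post-dosing in an LPS-driven HUVEC/PBMC primary human co-culture; gain or loss of signal fitted bidirectionally against DMSO baseline. Cytotoxicity tracked in parallel cultures by SRB total-protein staining.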

CD38, CD38 (gene 952) = assay: BSK_SAg_CD38: BioMAP Diversity Plus: SAg Assay for CD38 Biomarker Activity (AID 2283087)
Outline: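 Measures CD38 on a human endothelial/PBMC co-culture driven by SEB and TSST-1, 24 h after compound exposure, using ELISA with fluorescence detection; DMSO defines baseline for bidirectional curve fitting.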

CD40, CD40 (gene 958) = assay: BSK_SAg_CD40: BioMAP Diversity Plus: SAg Assay for CD40 Biomarker Activity (AID 2283088)
Outline: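 HUVEC plus PBMC co-culture, superantigen-activated, with CD40 read by ELISA 24 h after dosing. Curves fitted in both directions against DMSO. Overt cytotoxicity checked by parallel SRB total-protein staining.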

CD69, CD69 (gene 969) = assay: BSK_SAg_CD69: BioMAP Diversity Plus: SAg Assay for CD69 Biomarker Activity (AID 2283089);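 as to AC50: cell surface CD69 protein quantified by ELISA with fluorescence detection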
Outline: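 Endothelial/PBMC co-culture; chemical added; 24 h incubation; CD69 ELISA with fluorescence detection; bidirectional fit vs DMSO.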

[7] = read-out: Monocyte Chemoattractant Protein-1 (MCP1), CCL2 (gene 6347); assay: BSK_SAg_MCP1: BioMAP Diversity Plus: SAg Assay for Monocyte Chemoattractant Protein-1 (MCP1) Biomarker Activity (AID 2283090)
Outline: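 Values derive from bidirectional fitting of ELISA-measured MCP1 against DMSO controls. Readings were taken 24 h after dosing human vascular endothelial cells co-cultured with peripheral blood mononuclear cells under superantigen stimulation.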

Measured: AC50

Sequence of Tumor necrosis factor (Homo sapiens) (P01375 whole entry, looked up): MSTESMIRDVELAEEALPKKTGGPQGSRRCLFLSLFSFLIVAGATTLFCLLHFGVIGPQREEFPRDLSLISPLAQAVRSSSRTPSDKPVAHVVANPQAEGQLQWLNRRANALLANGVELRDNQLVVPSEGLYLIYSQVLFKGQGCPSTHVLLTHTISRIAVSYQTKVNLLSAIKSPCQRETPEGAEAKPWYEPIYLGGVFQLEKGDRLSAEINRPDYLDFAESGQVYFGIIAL

CC(C)(C)C(O)/C(=C\c1ccc(Cl)cc1Cl)n1cncn1 (stereo not given)
active: [1] 30.5 µM | [2] 0.994 µM | [3] 20.6 µM | [6] 27.6 µM | CD38, CD38 (gene 952) 27.5 µM | CD40, CD40 (gene 958) 25.6 µM | CD69, CD69 (gene 969) 15.8 µM
inactive: [4] | [5]

C[C@H]1[C@H](c2ccc(Cl)cc2)SC(=O)N1C(=O)NC1CCCCC1
inactive: [2] | [4] | [5]
active: [1] 20.1 µM | [3] 14.6 µM | [6] 12.5 µM | CD38, CD38 (gene 952) 16 µM | CD40, CD40 (gene 958) 15.4 µM | CD69, CD69 (gene 969) 13.5 µM

Clc1ccccc1-c1nnc(-c2ccccc2Cl)nn1
not listed: [7]
inactive: all other assays above

OCCOc1ccccc1
not listed: [7]
inactive: all other assays above

O=[N+]([O-])c1c(Cl)c(Cl)c(Cl)c(Cl)c1Cl
active: [3] 22.4 µM | [5] 25.9 µM | [6] 25.5 µM
not listed: [7]
inactive: all other assays above

CC1(C)C(C=C(Cl)Cl)C1C(=O)OC(C#N)c1ccc(F)c(Oc2ccccc2)c1 (stereo not given)
active: [2] 5.22 µM
not listed: [7]
inactive: all other assays above

Cc1[nH]c(=O)n(C(C)(C)C)c(=O)c1Cl
active: CD69, CD69 (gene 969) 3.68 µM
not listed: [7]
inactive: all other assays above

ClC1C(Cl)C(Cl)C(Cl)C(Cl)C1Cl (stereo not given)
active: [5] 13.3 µM | [6] 31.3 µM
inactive: [1] | [2] | [3] | [4] | [5] | [6] | CD38, CD38 (gene 952) | CD40, CD40 (gene 958) | CD69, CD69 (gene 969)

CNC(=O)Oc1cccc(N=CN(C)C)c1
active: [4] 26.5 µM | [6] 17.4 µM | CD38, CD38 (gene 952) 33 µM | CD40, CD40 (gene 958) 34.6 µM
not listed: [7]
inactive: all other assays above

CN1CSC(=S)N(C)C1
active: [1] 11.9 µM | [2] 3.85 µM | [3] 10.8 µM | [4] 13.7 µM | [5] 8.45 µM | [6] 18.3 µM | CD38, CD38 (gene 952) 23.3 µM | CD40, CD40 (gene 958) 20 µM | CD69, CD69 (gene 969) 20 µM

O=C(Nc1ccccc1)Nc1cnns1
active: [5] 18.4 µM
not listed: [7]
inactive: all other assays above

CNC(=O)Oc1ccccc1OC(C)C
not listed: [7]
inactive: all other assays above

O=S(=O)(O)C(F)(F)C(F)(F)C(F)(F)C(F)(F)C(F)(F)C(F)(F)C(F)(F)C(F)(F)F
active: [5] 15 µM | CD40, CD40 (gene 958) 20 µM
inactive: [1] | [2] | [3] | [4] | [5] | [6] | CD38, CD38 (gene 952) | CD40, CD40 (gene 958) | CD69, CD69 (gene 969)

O=[N+]([O-])/N=C1\NCCN1Cc1ccc(Cl)nc1
not listed: [7]
inactive: all other assays above

CCS(=O)(=O)c1cccnc1S(=O)(=O)NC(=O)Nc1nc(OC)cc(OC)n1
active: [2] 2.31 µM | [5] 1.75 µM
not listed: [7]
inactive: all other assays above

CCC(C)Nc1c([N+](=O)[O-])cc(C(C)(C)C)cc1[N+](=O)[O-] (stereo not given)
active: [3] 11.1 µM | [6] 22.8 µM | CD38, CD38 (gene 952) 16.6 µM | CD40, CD40 (gene 958) 30.7 µM | CD69, CD69 (gene 969) 15.6 µM
inactive: [1] | [2] | [4] | [5]

CCN(CC)C(=O)SCc1ccc(Cl)cc1
active: [2] 7.03 µM
not listed: [7]
inactive: all other assays above

CC(C)(C)C(O)C(Oc1ccc(Cl)cc1)n1cncn1 (stereo not given)
active: [2] 3.1 µM | [3] 20 µM | CD38, CD38 (gene 952) 4.99 µM | CD40, CD40 (gene 958) 8.99 µM
inactive: [1] | [2] | [3] | [4] | [5] | [6] | CD38, CD38 (gene 952) | CD40, CD40 (gene 958) | CD69, CD69 (gene 969)

O=S1OCC2C(CO1)C1(Cl)C(Cl)=C(Cl)C2(Cl)C1(Cl)Cl (stereo not given)
inactive: [2]
active: [1] 34.9 µM | [3] 30.2 µM | [4] 31.2 µM | [5] 32.2 µM | [6] 18.3 µM | CD38, CD38 (gene 952) 28.3 µM | CD40, CD40 (gene 958) 16.3 µM | CD69, CD69 (gene 969) 26.9 µM

O=C(O)C(F)(F)C(F)(F)C(F)(F)C(F)(F)C(F)(F)C(F)(F)C(F)(F)F
active: [2] 35.5 µM and 27.5 µM | [5] 9.76 µM
inactive: [1] | [2] | [3] | [4] | [5] | [6] | CD38, CD38 (gene 952) | CD40, CD40 (gene 958) | CD69, CD69 (gene 969) | [7]

COc1nn(CSP(=S)(OC)OC)c(=O)s1
active: [2] 12.6 µM
not listed: [7]
inactive: all other assays above

CNC(=O)CSP(=S)(OC)OC
not listed: [7]
inactive: all other assays above

CCOCN(C(=O)CCl)c1c(C)cccc1CC
active: [1] 31.2 µM | [3] 23.9 µM | [5] 5.13 µM | [6] 20 µM | CD38, CD38 (gene 952) 27 µM | CD69, CD69 (gene 969) 11.8 µM
inactive: [2] | [4] | CD40, CD40 (gene 958)

N#CN
not listed: [7]
inactive: all other assays above

CC1(c2ccc(Oc3ccccc3)cc2)OC(=O)N(Nc2ccccc2)C1=O (stereo not given)
inactive: [5]
active: [1] 29.5 µM | [2] 6.92 µM | [3] 20 µM | [4] 28.4 µM | [6] 20 µM | CD38, CD38 (gene 952) 19.9 µM | CD40, CD40 (gene 958) 15.8 µM | CD69, CD69 (gene 969) 20 µM

COC(=O)c1ccccc1S(=O)(=O)NC(=O)Nc1nc(C)nc(OC)n1
not listed: [7]
inactive: all other assays above
